Compounds with a hit are over-represented: about 3.3% of the library has one in this group of screens.
Sm TGR inh: blocks Schistosoma mansoni thioredoxin glutathione reductase; Q962Y6; Potency, µM (titrated, usually from 114 µM), most hits filed as inhibitors; 3% of 360,000 active; AID 485364; purified TGR, DTNB reduction, TNB absorbance 405 nm; further: nearly all actives have a fitted effect of over 60% in size
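Kinetic colorimetric format: TGR-catalysed, NADPH-driven DTNB reduction monitored via TNB absorbance. Enzyme dispensed at 20 nM; compound exposure 15 min at room temperature before reaction start.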
TbPYK inhibitor: blocks Trypanosoma brucei pyruvate kinase. Q57TT1. Potency, µM (highest dose often 76.8 µM), most hits filed as inhibitors. AID 624173. TbPYK enzyme, Kinase-Glo Plus ATP luminescence, 45 min. 0.12% of 410,000 active; further: nearly all actives have a fitted effect of over 50% in size
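Readout: single end-point luminescence (Kinase-Glo Plus, 10 min). Reaction conditions were TbPYK/substrate plus 130 uM ADP, 45 min at RT, pH 7.2 TEA buffer. No-enzyme wells served as controls, and data were normalized before concentration-response fitting.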
LmPK inh: LmPK (Leishmania mexicana) enzyme inhibition | 0.37% of 290,000 active | Potency, µM (highest dose often 57.5 µM), actives largely listed as inhibitors | Q27686 | purified LmPK, Kinase-Glo ATP luminescence, 1 h
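Kinase-Glo luminescence read after 1 h RT reaction of 0.1 nM LmPK with 0.5 mM PEP and 0.1 mM ADP. Activity scaled between uninhibited and enzyme-free controls.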
RE007 growth inh: less growth of the S. pombe RE007 Vpr strain; S. pombe RE007 Vpr strain, BacTiter-Glo ATP luminescence, 24 h; Potency, µM (titrated, usually from 92.2 µM), hits mostly inhibitors; 0.21% of 360,000 active; AID 651644; active means well fitted falling curve with a large enough effect; inconclusive means small, poorly fitted or top-dose-only effect; inactive means no such curve, though single readings can be large or run the other way; further: nearly all actives have a fitted effect of over 50% in size
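Fission yeast strain RE007, carrying one chromosomally integrated HIV-1 vpr copy, was seeded at OD 0.01 in PMG+AL medium with 23 nL pinned compound. After 24 h at 30 °C and 99% humidity, viability was read by BacTiter-Glo luminescence.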
Giardia FBPA inh: inhibitors of Giardia lamblia fructose-1,6-bisphosphate aldolase; A8B2U2; purified Giardia FBPA; Potency, µM (highest dose often 59.6 µM), hits mostly inhibitors; 0.71% of 290,000 active; AID 2451; further: nearly all actives have a fitted effect of over 55% in size
Target sequence (A8B2U2 whole entry, looked up): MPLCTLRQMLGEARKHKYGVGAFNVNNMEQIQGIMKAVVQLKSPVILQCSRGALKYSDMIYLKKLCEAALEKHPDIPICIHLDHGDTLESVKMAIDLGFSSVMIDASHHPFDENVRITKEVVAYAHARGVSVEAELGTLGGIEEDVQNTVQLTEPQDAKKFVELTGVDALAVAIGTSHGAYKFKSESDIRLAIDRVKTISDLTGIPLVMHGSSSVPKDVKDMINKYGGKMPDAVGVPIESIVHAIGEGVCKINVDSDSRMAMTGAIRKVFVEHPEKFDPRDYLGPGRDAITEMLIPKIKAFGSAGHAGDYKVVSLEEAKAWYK
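40 nM FBPA preincubated 10 min at RT with compound (up to 57.5 uM final), then substrate plus GAPDH/TPI/NAD/arsenate coupling and diaphorase/resazurin added. Fluorescence read after 20 min at RT, 525/598 nm.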
Numbers stand for hits; n = inactive; u = inconclusive; x = no result shown; [ ] = another dose, or the depositor's remark. Unless noted, the call rests on the fitted dose curve; in most records, active means well fitted curve in the direction sought with a large enough effect; inconclusive means small, poorly fitted or top-dose-only effect, or another doubt; inactive means no such curve, though single readings can be large; an effect the other way counts as inactive or inconclusive.

SMILES	Sm TGR inh	TbPYK inhibitor	LmPK inh	RE007 growth inh	Giardia FBPA inh
COc1ccc(CNC(=O)COC(=O)C2CC3C=CC2C3)cc1 (stereo unspecified)	n	n	n	n	n
Cc1cc(C)cc(N2C(=O)NC(=O)/C(=C\c3cc(C)n(C)c3C)C2=O)c1	x	n	n	n	n
COCCNC(=O)C1CCCN(Cc2ccc(C#N)cc2)CC1 (stereo unspecified)	x	n	x	n[18.4 µM]	x
O=S(=O)(c1ccccc1)N1N=C(c2ccc(Cl)cc2)CC1c1ccco1 (stereo unspecified)	40µM	n	x	n	x
O=C(CSc1ncnc2nc[nH]c12)c1ccccc1	n	n	n	n	n
COc1cc(-c2cc(OC)c3c(C)oc(C)c3c(=O)c2)ccc1O	n	n	n	n	n
COC(=O)/C(=C/c1c[nH]c2ccccc12)NC(C)=O	n	n	n	n	n
C#CCSc1ncc(S(=O)(=O)c2ccccc2)c(=O)[nH]1	n	n	n	n	n
O=C1c2ccccc2C(=O)C1Cc1cccc2ccccc12	56.2µM	n	n	n	u
Cc1ccc(S(=O)(=O)NNC2CC(=O)N(c3ccc(Br)cc3)C2=O)cc1 (stereo unspecified)	x	n	n	n	n
CN(C)CCN1C(=O)c2oc3ccccc3c(=O)c2C1c1cccc(Br)c1 (stereo unspecified)	n	n	n	n	n
CN(C)S(=O)(=O)c1cccc(NC(=O)COC(=O)c2ccc([N+](=O)[O-])o2)c1	32µM	n	n	n	n
FC(F)(F)c1cccc(NCc2n[nH]c(=S)n2C2CCCCC2)c1	n	13µM	u	n	n
COc1ccc2c3c([nH]c2c1)C(C)NCC3 (stereo unspecified)	11µM	n	n	n	n
COC(=O)C1C(O)=C(C=NC2CCCCC2)C(=O)CC1(C)C (stereo unspecified)	n	n	n	n	n
CCCN(CCC)CCNC(=O)CS(=O)Cc1nc(-c2ccc(C)cc2)oc1C (stereo unspecified)	n	n	n	n	n
Cc1[nH]c2ccccc2c1CC#N	n	n	n	n	n
CC(=O)OCC1=C(C(=O)O)N2C(=O)C(NC(=O)CSc3ccncc3)[C@@H]2SC1 (stereo partly specified)	x	x	x	x	n
COc1cc(C(C2=C(O)CC(C)(C)CC2=O)C2C(=O)CC(C)(C)CC2=O)cc(OC)c1OC (stereo unspecified)	16µM	n	n	n	n
CCCCCC#CCC#CCC#CCC#CCCCC(=O)O	20µM	x	n	x	n
C=CCn1c(-c2csc3ccccc23)n[nH]c1=S	n	u	11.2µM	n	n
O=c1c2ccccc2nc(/C=C/c2ccc([N+](=O)[O-])o2)n1-c1ccc(O)cc1	u	n	n	n	n
Oc1c(C=NCc2ccccc2)sc2ccccc12	n	n	n	n	n
O=C(NC1CC1)C1=C[C@H](C2CCCCC2)C[C@H](OCc2ccc(CO)cc2)O1	n	n	n	n	n
C=CCN=c1scc(-c2ccc3c(c2)NC(=O)CO3)n1/N=C(\C)c1ccccn1	35µM	n	n	n	n
SMILES	Sm TGR inh	TbPYK inhibitor	LmPK inh	RE007 growth inh	Giardia FBPA inh
CN(C)S(=O)(=O)c1cccc(NC(=S)NCc2ccco2)c1	35.5µM	n	n	n	u
CN1C(=O)C(Cc2c[nH]c3ccccc23)NC1=S (stereo unspecified)	x	x	x	x	n
CCC1(C)NC(C(=O)O)Cc2c1[nH]c1ccccc21 (stereo unspecified)	35µM	n	n	n	n
Oc1cccc(C2c3[nH]c4ccccc4c3CCN2Cc2ccoc2)c1 (stereo unspecified)	18µM	n	n	n	n
O=[N+]([O-])c1cccc(N=NN(CCO)c2cccc([N+](=O)[O-])c2)c1	n	n	n	n	n
Cc1cc2c(cc1C)N(C(=O)CSC1=NCCS1)C(C)(C)c1ssc(=S)c1-2	n	n	n	n	n
O=C1CC(Sc2nnnn2-c2ccccc2)C(=O)N1c1cccc(Cl)c1 (stereo unspecified)	2.82µM	u	n	7.08µM	n
S=c1[nH]nc(CSc2nc3ccccc3s2)n1C1CCCCC1	n	u	11µM	n	n
COc1cccc2oc(-c3ccco3)cc(=O)c12	7.94µM	n	n	n	n
COc1ccc(-c2[nH]c(-c3ccccc3)nc2SCC(=O)Nc2ccc3c(c2)OCCO3)cc1	n	n	x	x	x
COc1ccccc1NC(=O)CN1CCCCC1	n	n	n	n	n
Cc1noc(-c2ccccc2OC(=O)c2ccccc2)n1	n	n	n	n	n
CCc1ccc(-c2nc(CS(=O)CC(=O)NCCCN3CCOCC3)c(C)o2)cc1 (stereo unspecified)	35µM	n	n	n	x
CN(C)CC/C=C1/c2ccccc2CS(=O)(=O)c2ccccc21	x	n	x	n	x
Nc1c(Cl)ncnc1N/N=C/c1cccnc1	50µM	n	n	n	n
Cc1cccc(NC2=C(Cl)C(=O)OC2OC(=O)c2ccco2)c1 (stereo unspecified)	14µM	n	n	n	n
O=C(COC(=O)c1ccc(S(=O)(=O)NCc2ccco2)cc1)NCc1ccccc1	x	n	x	n	x
Cc1ccc(NC(=S)Nc2cccc3cnccc23)c(C)c1	n	n	n	n	u
Cn1nccc1C(=O)Nc1ccc2c(c1)OCCO2	n	n	15.8µM	n	n
C=CCn1c(CCC)nc2ccccc21	x	n	n	n	n
COc1cc(-c2n[nH]c(=S)n2-c2ccc(C)cc2)cc(OC)c1OC	n	8.9µM	n	n	n
O=C(O)CCc1ccc(-c2ccc(Cl)cc2)n1Cc1ccco1	40µM	n	n	n	n
CN(C)S(=O)(=O)c1ccc2[nH]cc(/C=C/c3nc4ccccc4c(=O)n3-c3ccccc3)c2c1	n	n	n	n	n
O=C(NC1=C(Nc2ccc(Cl)cc2)C(=O)c2ccccc2C1=O)c1ccccc1	6.3µM	u	u	u	u
Cc1ccc(-n2c(SCC(=O)NCC3CCCO3)nc3ccccc3c2=O)cc1 (stereo unspecified)	x	n	x	n	x
SMILES	Sm TGR inh	TbPYK inhibitor	LmPK inh	RE007 growth inh	Giardia FBPA inh
COc1ccccc1-n1c(-c2cn(C)nc2C)n[nH]c1=S	n	u	22µM	n	u
CCc1ccc(CCC(=O)Nc2nccs2)o1	32µM	n	n	n	n
CN(C)CCCN(C(=O)c1ccco1)c1nc2c(F)cc(F)cc2s1	n	n	n	n	n
CC1(C)OCC(CSC2=C(SCC3COC(C)(C)O3)C(=O)c3ncccc3C2=O)O1 (stereo unspecified)	x	x	x	x	1.8µM
Cc1cccc(CN(C)C)c1CC(O)(c1ccccc1)c1ccccc1	x	n	x	n	x
COc1ccc(Cl)cc1C(Nc1cccnc1)c1ccc2cccnc2c1O (stereo unspecified)	0.1µM	n	n	u	u
CCCc1nc(N)sc1C(=O)OCC	n	n	n	n	n
O=C(NCc1ccco1)c1cccc(S(=O)(=O)N2CCCC2)c1	50µM	n	n	n	n
N#C/C(=C\c1ccc([N+](=O)[O-])cc1)c1ccccn1	n	n	n	n	n
CCOc1ccc(CCNC(=O)c2c(C)oc3ncn(CC(C)C)c(=O)c23)cc1OCC	n	n	x	x	x

Bioassay records: PubChem BioAssay, National Center for Advancing Translational Sciences (NCATS)
